Test results reported in PubChem BioAssay AID738 (SRMLSC, 2007).
In all, about 98,000 compounds went through this assay and about 4,900 (5%) were called active. The full list was thinned out, with actives kept by preference. A number with no mark means an inactive call. Cut-off read from the data, not from the text of the source: active = inhibition above about 30%; inactive = the rest.

Assay: yeast control strain growth suppression – counter-screen for post-Golgi transport modulator project, primary screen (AID 738)
Conditions: efflux-deficient yeast background strain, growth absorbance A615, 16 h; at 10 µM; hits give high values

SMILES	inhibition
CCOc1ccc(CN(CCCl)CCCl)cc1C(=O)OC	22.7%
N#Cc1ccc(Cn2cc(C(=O)c3ccco3)c3ccccc32)cc1	38.7% (active)
COc1ccc(C(=O)CC2C(=O)N(C)C(=O)N(C)C2=O)cc1	6.25%
COc1cc(Cn2c(N)c(C(=O)NCc3ccco3)c3nc4ccccc4nc32)cc(OC)c1OC	7.01%
CCC(=NCc1ccco1)c1c(O)n(Cc2ccccc2)c(=O)[nH]c1=O	15.9%
CC(=O)c1c(O)n(C2CCCCCC2)c(=O)[nH]c1=O	19.8%
O=C(c1cc2nc(-c3ccccc3)cc(-c3ccccc3)n2n1)N1CCC2(CC1)OCCO2	29.5%
Cn1c(O)c(C=NCCCC(=O)O)c(=O)n(C)c1=O	2.29%
Cc1ccc(N(C)C(=O)Oc2cccc3ccc(C)nc23)cc1	5.47%
CC[N+](CC)(CC)CCCCCCCCCC[N+](CC)(CC)CC	-4.82%
O=[N+]([O-])c1ccc(C2C3C(c4ccccc4)=NC4(CCCCC4)N32)cc1 (stereo not given)	18%
O=c1c2ccccc2nc(-c2ccc(Cl)cc2Cl)n1-c1ccncc1	9.41%
COc1ccc(C(=O)C2CN(C)CC2C(=O)c2ccc(OC)cc2)cc1 (stereo not given)	20.5%
OC(CNC1CCCCC1)c1ccccc1 (stereo not given)	5.79%
CC(C)(C)c1ccc(CN2C(=O)CN=C(c3ccccc3)c3ccccc32)cc1	33.8% (active)
Cc1ccc(Cn2c(C)c3cnn(CC(=O)N4CCC5(CC4)OCCO5)c(=O)c3c2C)cc1	-1.49%
CCCCn1c(O)c(C(CC)=NCc2ccco2)c(=O)[nH]c1=O	16.6%
CCC(=NCCc1ccccc1)c1c(O)n(C2CCCCC2)c(=O)[nH]c1=O	70.8% (active)
CN1CCC(N(C)Cc2cccnc2)CC1	7.07%
CCC(=NCCCO)c1c(O)n(-c2ccc(OC)cc2)c(=O)[nH]c1=O	3.64%
CCCCCCN=C(CC)c1c(O)n(CCCC)c(=O)[nH]c1=O	36.3% (active)
CC(=O)c1ccc(OC(NC(=O)Cc2ccccc2)C(Cl)(Cl)Cl)cc1 (stereo not given)	4.53%
COc1ccc(CCn2c(O)c(C=NCCCn3ccnc3)c(=O)[nH]c2=O)cc1OC	2.05%
CC(=O)Nc1ccccc1C(=O)OCC(=O)c1cccc2ccccc12	0.9%
COc1ccccc1-n1c(O)c(C=NC2CC2)c(=O)[nH]c1=O	6.8%
CCNc1nc2[nH]c(=O)c3c(c2s1)OC(N)=C(C#N)C3c1cccs1 (stereo not given)	5.65%
CCOP(=S)(OCC)SCOC(=O)NCC(=O)OC	4.53%
Cc1nc2ccccn2c1P(=S)(N1CCCCC1)N1CCCCC1	49.1% (active)
O=C(CN1CCCCC1)Nc1ccc(Br)cc1C(=O)c1ccccc1Cl	29.2%
CCOC(=O)C1SC2(C(F)(F)C(F)F)CC1(O)c1c(c(OC)c3occc3c1OC)O2 (stereo not given)	33.6% (active)
